The list is not random: actives were taken first. Their share in the collection is about 8.2%.
SW480 rereplic = A quantitative high throughput screen for small molecules that induce DNA re-replication in SW480 colon adenocarcinoma cells. SW480 DNA re-replication, Hoechst DNA content imaging, 48 h. Potency, µM (doses to about 46.1 µM), without a hit: at the top dose re-replication activation, usual class: activators. hit rate 1.8% among 340,000; also: % of control where 0% means no effect; nearly all actives have a fitted effect of over 55% in size
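SW480 cells exposed to compounds for 48 hr at 37 C, 5% CO2, then Hoechst-stained 40 min. Nuclear DNA content imaged by fluorescence scanning (405 nm excitation, 500-530 nm emission); re-replication scored as increased high-intensity nuclei.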
MCF10A rereplic = A quantitative high throughput screen for small molecules that induce DNA re-replication in MCF 10a normal breast cells; MCF 10A DNA re-replication, Hoechst nuclear intensity, 48 h; Potency, µM (top dose mostly 46.1 µM), for inactives: top-dose activity, positive = re-replication, most hits filed as activators; hit rate 2.9% among 350,000; AID 624296, 2012; also: % of control where 0% means no effect; nearly all actives have a fitted effect of over 50% in size
ELG1 repair inh = qHTS screen for small molecules that inhibit ELG1-dependent DNA repair in human embryonic kidney (HEK293T) cells expressing luciferase-tagged ELG1 | HEK293T ELG1-luciferase reporter, luminescence, 16 h; DNA damage induced by 5-fluorouridine | hit rate 2.3% among 330,000 | Potency, µM (titrated, usually from 46.1 µM), inactives show at the top dose activity change, negative = inhibition, most hits filed as inhibitors; also: % is scaled to controls: 0 for no effect and ±100 for the full control effect; nearly all actives have a fitted effect of over 55% in size
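In this reporter screen, reduction of luminescence relative to DMSO vehicle indicated activity. Compounds and 5-fluorouridine were added together to 2,000 cells per well, incubated for 16 hr at 37 °C, then developed with ONE-Glo.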
KB-3-1 tox = qHTS assay for MDR1-selective chemotherapeutics: Primary screen using the parental adenocarcinoma cell KB-3-1. hit rate 1.4% among 400,000. Potency, µM (titrated, usually from 46.1 µM), actives largely listed as cytotoxic. KB-3-1 viability, CellTiter-Glo ATP luminescence, 72 h; also: % is scaled to controls: 0 for no effect and ±100 for the full control effect; nearly all actives have a fitted effect of over 60% in size
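Parental KB-3-1 adenocarcinoma cells in phenol-red-free DMEM with 10% FBS were pin-treated with compounds at several concentrations, incubated 72 h at 37 °C, and viability read by CellTiter-Glo luminescence; concentration-effect curves were fitted after normalization.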
KB-V1 cytotox = qHTS assay for MDR1-selective chemotherapeutics: Primary screen using the drug-selected MDR subline cells KB-V1; hit rate 3.4% among 400,000; Potency, µM (top dose mostly 46.1 µM), usual class: cytotoxic; KB-V1 MDR cells viability, CellTiter-Glo, 72 h; also: % is scaled to controls: 0 for no effect and ±100 for the full control effect; nearly all actives have a fitted effect of over 60% in size
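qHTS viability screen in drug-selected KB-V1 MDR cells: 72 h compound treatment at 37 degrees C, ATP luminescence end point.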
An asterisk follows results filed as active; i = inactive; ? = inconclusive; nt = no result given; [ ] = another dose, or the depositor's remark. Calls follow the shape of the dose curve; as a rule, active = well fitted curve in the direction sought with a large enough effect; inconclusive = small, poorly fitted or top-dose-only effect, or another doubt; inactive = no such curve, though single readings can be large; an effect the other way counts as inactive or inconclusive. Potency is read from the fitted curve at half-maximal effect.

SMILES | SW480 rereplic | MCF10A rereplic | ELG1 repair inh | KB-3-1 tox | KB-V1 cytotox
CC(OC(=O)C1CC(=O)N(Cc2ccco2)C1)C(=O)Nc1cccc(C#N)c1 (centres undefined) | 5.8µM* | -2% | 16% | i | i
CCCCCCSc1ccc(-c2nc3cnccn3c2NCCCC)cc1 | 21µM* | ? | -7% | i | i
Cc1nc(SCC(=O)Nc2ccc(F)cc2)c2oc3ccccc3c2n1 | -7% | ? | 14% | i | i
Cc1ccc(Cl)cc1N1CCN(CCCNC(=O)c2ccc3nc(N4CCCCC4)sc3c2)CC1 | nt | nt | nt | ? | 16µM*
CCOc1ccc(OCc2ccc(C(=O)NN=Cc3ccc[nH]3)cc2)cc1 | 9% | ? | ? | 2.3µM* | i
O=C(NC1CC1)c1ccc2nc(-c3ccco3)c(-c3ccco3)nc2c1 | nt | nt | nt | i | i
COc1ccc(OC)c(NC(=O)CSc2nc3ccccc3cc2Cc2ccccc2)c1 | 30% | 15µM* | -2% | i | i
Cc1ccc(NC(=O)C2=C(C(=O)O)CCCC2)cc1Br | 8.2µM* | 5% | -2% | i | i
CCCC(=O)Nc1nn(CCC)c2nc3ccccc3cc12 | 4% | 2% | ? | i | ?
COc1ccc(NC(=O)NCCN2CCCCC2)cc1 | -2% | -1% | 5% | i | i
COc1cc(OC)c(N(C)S(=O)(=O)c2cccc(C(=O)Nc3nccs3)c2)cc1Cl | ? | 12% | 23µM* | ? | ?
O=C(CN1CCN(c2ccccn2)CC1)N1c2ccccc2CCc2ccccc21 | 11% | 14% | ? | i | 5.8µM*
Cc1[nH]c2ccccc2c(=O)c1C(=O)/C=C/c1ccccc1 | ? | 12µM* | 8.2µM* | ? | 15µM*
Cc1cc(C(=O)CSc2nnc(-c3ccco3)o2)c(C)n1-c1ccc2c(c1)OCCO2 | -3% | ? | ? | i | ?
COc1ccc(CCNC(=O)c2ccc3c(c2)S(=O)(=O)N=C2CCCCCN23)cc1OC | nt | nt | nt | i | i
CCOC(=O)CSc1nc2ccc(NC(=O)c3ccc(Cl)cc3)cc2s1 | nt | nt | nt | i | i
COc1ccccc1NC(=O)Cc1noc(CSc2nnc(C)n2C)n1 | 2% | 0.65µM* | -3% | i | i
O=S(=O)(CC(CN1CCCC1)N1CCCC1)c1ccc2ccccc2c1 (centres undefined) | 10µM* | 12µM* | 12µM* | 12µM* | ?
O=S(=O)(/C(=C\c1ccc(C(F)(F)F)cc1)c1nc2ccccc2[nH]1)c1ccccc1 | 2.3µM* | ? | nt | 2.6µM* | ?
CCCCOCCCN1CC(=O)N2[C@@H](Cc3c([nH]c4ccccc34)C2(C)C)C1=O | 0% | 13% | 13µM* | i | i
CCN(CC)S(=O)(=O)c1cc(C(=O)Nc2cc(C)on2)c(Cl)cc1Cl | ? | ? | -8% | i | i
C=CCN(C(=O)c1ccc2c(c1)nnn2C)c1ccccc1 | -25% | -23% | 14% | i | i
Cc1ccc(CNC(=O)CSc2nc(=O)n3ccc(C)cc3n2)cc1 | nt | nt | nt | i | i
O=C1c2c(O)ccc(O)c2C(=O)c2c(NCCNCCO)ccc(NCCNCCO)c21 | -9% | -4% | 11µM* | 0.65µM* | 21µM*
CCC(=O)N1CCN(c2ccc(NC(=O)COc3ccccc3[N+](=O)[O-])cc2)CC1 | -8% | 0% | 23µM* | ? | ?

Screening data as filed in PubChem BioAssay.
